{
  "source": "PubChem BioAssay (NCATS)",
  "note": "Inconclusive results are not listed. Calls of active or inactive are those of the source. Calls come from the whole dose curve; as a rule, active = well fitted inhibition curve with a large enough effect; inconclusive = small, poorly fitted or top-dose-only effect; inactive = no such curve, though single readings can be large or run the other way. Potency is the fitted concentration of half-maximal effect.",
  "data": [
    {"assay": "BET inhibitor-based combinations targeting novel dependencies in MECOM-rearranged (r) AML: OCI-AML3 cell line (AID 2202232); note: nearly all actives have a fitted effect of over 35% in size", "conditions": "CellTiter-Glo luminescence, 48 h; Potency: OCI-AML3 viability; series mostly up to 46 µM", "from_the_text": "Ecotropic viral insertion site 1 (EVI1) is located on chromosome 3q26.2 as part of the MECOM (MDS and EVI1 complex) locus. Under normal hematopoiesis, EVI1 is a regulator of hematopoietic stem cell maintenance and self-renewal and EVI1 levels decrease as the cells differentiate. In approximately 5-10% of de novo acute myeloid leukemia (AML) EVI1 is aberrantly expressed, including Chromosomal inv(3)(q21;q26.2) or t(3;3)(q21;q26.2) alterations (MECOM-r) that account for about 50% of AML with EVI1 overexpression 31. AMLs with high levels of EVI1 have a poor prognosis and an overall survival time averaging between 10-14 months. EVI1 overexpression confers resistance in leukemia cells, highlighting the need to develop new targeted therapies for EVI1 overexpressing AMLs.\nHere, we performed an unbiased chemical drug screening by evaluating the single agent activity of a collection of 2,480 oncology-focused, approved and investigational drugs (NCATS Mechanism Interrogation Plates, MIPE v5.0) against a panel of seven AML cell lines. These included four MECOM-r cell-lines (AML-191, AML-194, UCSD-AML1 and HNT-34) and three non-MECOM-r AMLs (MV4-11, OCI-AML3 and SET-2). Exploiting the mechanistic redundancy built in the library, we identified target-level sensitivities in MECOM-r AML cells and relative activity as compared to other AML subtypes.\nA collection of 2480 mechanistically annotated dugs (MIPE v5.0) was used to screen four 3q26.2 rearranged AML cell lines and three non-3q26.2 rearranged AML cell lines. This library purposely exploits redundancy by including multiple inhibitors of key onco-targets, while simultaneously encompassing mechanistic diversity, targeting more than 800 distinct mechanisms of action. Briefly, cells were seeded in 5 uL of growth media using a Multidrop Combi dispenser into 1536 well white polystyrene tissue culture treated plates (Corning) at a density of 500cells/well. For each cell-line, for each of the 2480 drugs in MIPE v5.0 library, an 11-point dose curve was generated via a 1536 pin-tool. Plates were incubated for 48 hr at standard incubator conditions, covered by a stainless steel gasketed lid to prevent evaporation. Cell viability was determined by luminescence based, Cell Titer Glo assay (Promega). In detail, 3 uL of Cell Titer Glo were added to each well and plates were incubated at room temperature for 15 min with a stainless-steel lid in place. Luminescence readings were taken using a Viewlux (PerkinElmer) with a 2 s exposure time per plate. Compound dose-response curves were normalized to DMSO and empty well controls on each plate. Quantitative drug activity data from dose-response curves was determined utilizing area Under the Curve (AUC) and Z-transformed AUC (Z-AUC, a mean-centering transformation applied to each individual cell-line screened).", "values": [
      {"smiles": "CC(C)(C)NC(=O)c1cncn1C1CCN(c2ccc(-c3nnc(C(F)(F)F)o3)cn2)CC1", "Potency": "1050 nM (active)"},
      {"smiles": "COc1cc2nccc(Oc3ccc(NC(=O)c4cn(C(C)C)c(=O)n(-c5ccc(F)cc5)c4=O)cc3F)c2cc1OC", "Potency": "inactive"},
      {"smiles": "COc1ccc(OC)c(-c2nnc3ccc(-c4ccc(OC)c(O[C@@H]5CCOC5)c4)nn23)c1", "Potency": "4170 nM (active)"},
      {"smiles": "Cc1ncsc1-c1ccc([C@H](C)NC(=O)[C@@H]2C[C@@H](O)CN2C(=O)[C@@H](NC(=O)COCCCOCCNC(=O)C[C@@H]2N=C(c3ccc(Cl)cc3)c3c(sc(C)c3C)-n3c(C)nnc32)C(C)(C)C)cc1", "Potency": "9.3 nM (active)"},
      {"smiles": "COC1CCC(N2C(=O)CNc3ncc(-c4ccc(C(C)(C)O)nc4)nc32)CC1", "note": "(stereo not given)", "Potency": "5250 nM (active)"},
      {"smiles": "CN(C)C(=O)COC(=O)Cc1ccc(OC(=O)c2ccc(N=C(N)N)cc2)cc1", "Potency": "inactive"},
      {"smiles": "CC(=O)CC(c1ccccc1)c1c(O)c2ccccc2oc1=O", "note": "(stereo not given)", "Potency": "inactive"},
      {"smiles": "C[C@@H]1CC2C3C[C@H](F)C4=CC(=O)C=C[C@]4(C)[C@@]3(F)[C@@H](O)C[C@]2(C)[C@@]1(OC(=O)c1ccco1)C(=O)SCF", "note": "(stereo not given in full)", "Potency": "20900 nM (active)"},
      {"smiles": "CCCCC(=O)OCC(=O)[C@]1(O)Cc2c(O)c3c(c(O)c2[C@@H](O[C@H]2C[C@H](NC(=O)C(F)(F)F)[C@H](O)[C@H](C)O2)C1)C(=O)c1c(OC)cccc1C3=O", "Potency": "590 nM (active)"},
      {"smiles": "CCCCCCCOc1ccc(CCC(N)(CO)CO)cc1C(F)(F)F", "Potency": "16600 nM (active)"},
      {"smiles": "C[C@H](NC(=O)CCC(F)(F)F)C(=O)N[C@@H]1C(=O)N(CCO)c2ncccc2-c2ccccc21", "Potency": "inactive"},
      {"smiles": "CNCCn1c(=O)c2cc(OC)c(OC)cc2c2cnc3cc4c(cc3c21)OCO4", "Potency": "21.5 nM (active)"},
      {"smiles": "CCCCC[C@H](O)C=C[C@H]1[C@H](O)CC(=O)[C@H]1CC=CCCCC(=O)O", "Potency": "5900 nM (active)"},
      {"smiles": "Cc1cc(-n2c(=O)ccc3cnc4[nH]ccc4c32)ccc1F", "Potency": "inactive"},
      {"smiles": "C=CC(=O)Nc1cccc(Oc2nc(Nc3ccc(N4CCN(C)CC4)cc3)nc3ccsc23)c1", "Potency": "10500 nM (active)"},
      {"smiles": "Cc1ccc(NS(=O)(=O)c2cccc(C#N)c2)c2[nH]cc(C#N)c12", "Potency": "1180 nM (active)"},
      {"smiles": "C/C(=C\\C(=O)Nc1ccccc1C(=O)O)c1ccc2ccccc2c1", "Potency": "inactive"},
      {"smiles": "COc1cc(OC)c(/C=C/S(=O)(=O)Cc2ccc(OC)c(OP(=O)(O)O)c2)c(OC)c1", "Potency": "118 nM (active)"},
      {"smiles": "C=CC(=O)N1CC/C(=C\\c2ccc(F)c([N+](=O)[O-])c2)C(=O)/C(=C/c2ccc(F)c([N+](=O)[O-])c2)C1", "Potency": "52.5 nM (active)"},
      {"smiles": "CCC[C@H](Nc1nc(-c2ccc(NC(=O)NCC)c(OC)c2)ncc1C)c1cccnc1", "Potency": "105 nM (active)"},
      {"smiles": "CCC(=O)O[C@]1(C(=O)CO)CC[C@H]2[C@@H]3CCC4=CC(=O)CC[C@]4(C)[C@H]3CC[C@@]21C", "Potency": "inactive"},
      {"smiles": "O=C(O)c1ccccc1-c1ccc(/C=c2\\sc3nc4cc(Br)cnc4n3c2=O)o1", "Potency": "inactive"},
      {"smiles": "Cc1ccc(NC(=O)c2ccc(CN3CC[C@H](N(C)C)C3)c(C(F)(F)F)c2)cc1Nc1nccc(-c2cncnc2)n1", "Potency": "2040 nM (active)"},
      {"smiles": "CC(C)(C)c1[nH]cnc1/C=c1\\[nH]c(=O)/c(=C/c2ccccc2)[nH]c1=O", "Potency": "74.2 nM (active)"},
      {"smiles": "CC1(C)SCCN(S(=O)(=O)c2ccc(OCC#CCO)cc2)[C@H]1C(=O)NO", "Potency": "inactive"},
      {"smiles": "Cc1cc(-c2nc3cc(F)ccc3s2)ccc1NC(=O)[C@@H](N)CCCCN", "Potency": "14800 nM (active)"},
      {"smiles": "CCCCC[C@H](O)/C=C/[C@H]1[C@H](O)CC(=O)[C@@H]1CCCCCCC(=O)O", "Potency": "9340 nM (active)"},
      {"smiles": "Cc1[nH]c(/C=C2\\C(=O)Nc3ccc(F)cc32)c(C)c1C(=O)NC[C@H](O)CN1CCOCC1", "Potency": "5250 nM (active)"},
      {"smiles": "Cc1onc(-c2ccccc2)c1-c1ccc(S(N)(=O)=O)cc1", "Potency": "inactive"},
      {"smiles": "CN(CCOc1ccc(C[C@H](Nc2ccccc2C(=O)c2ccccc2)C(=O)O)cc1)c1ccccn1", "Potency": "inactive"},
      {"smiles": "CCS(=O)(=O)Nc1ccc(Oc2ccc(F)cc2F)c(-c2cn(C)c(=O)c3[nH]ccc23)c1", "Potency": "11.8 nM (active)"},
      {"smiles": "CN1C(=O)[C@@H](NC(=O)c2cc(Cc3ccccc3)on2)COc2ccccc21", "Potency": "inactive"},
      {"smiles": "c1ccc2[nH]c(-c3cscn3)nc2c1", "Potency": "inactive"},
      {"smiles": "CC(=NNC(=O)c1cccc(S(=O)(=O)N2CCOCC2)c1)c1cc(Cl)ccc1O", "Potency": "5250 nM (active)"},
      {"smiles": "CC1(C(=O)O)CCC2(C)CCC3(C)C(=CC(=O)C4C5(C)CCC(OC6OC(C(=O)O)C(O)C(O)C6OC6OC(C(=O)O)C(O)C(O)C6O)C(C)(C)C5CCC43C)C2C1", "note": "(stereo not given)", "Potency": "inactive"},
      {"smiles": "Cc1ccc(C(=O)N(CCCN)[C@@H](c2oc3cc(Cl)ccc3c(=O)c2Cc2ccccc2)C(C)C)cc1", "Potency": "26.3 nM (active)"},
      {"smiles": "CN(C)CCN(C)C(=O)c1ccc(NC(=O)Nc2ccc(-c3nc(N4CCOCC4)c4ccn(CC(F)(F)F)c4n3)cc2)cc1", "Potency": "934 nM (active)"},
      {"smiles": "O=C(/C=C/c1ccc(CN(CCO)CCc2c[nH]c3ccccc23)cc1)NO", "Potency": "132 nM (active)"},
      {"smiles": "CN(C)CCCOc1ccc(-c2ccc3ncc4c(c3c2)n(C2CCOCC2)c(=O)n4C)cn1", "Potency": "7230 nM (active)"},
      {"smiles": "O=C(O)C1(Cc2cccc(Nc3nccs3)n2)CCC(Oc2cccc(Cl)c2F)CC1", "note": "(stereo not given)", "Potency": "662 nM (active)"}
    ]}
  ]
}
